Measured values published in PubChem BioAssay (NCATS).
“And” between values parts separate entries of the source, which are not always exact repeats. Equal entries are not always repeated. A number with no mark means an inactive call. Results filed as inconclusive are left out. A call without a number means that no potency is given here. The source made the active and inactive calls. Unless noted, calls come from the whole dose curve; as a rule, active = well fitted curve in the direction sought with a large enough effect; inconclusive = small, poorly fitted or top-dose-only effect, or another doubt; inactive = no such curve, though single readings can be large; an effect the other way counts as inactive or inconclusive.

Tests used:
CAOV3 = assay: Primary qHTS to identify gynecologic anti-cancer compounds using libraries of approved drugs and bioactive compounds (AID 1345084); details: Gynecologic cancer cell panel viability, ATPlite luminescence, 48 h; series mostly up to 57.5 µM; note: nearly all actives have a fitted effect of over 55% in size; note: potency is the fitted concentration of half-maximal effect
In short: (§1)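 Five-point cytotoxicity, 48 h drug exposure at 37 C, 5% CO2, on cells seeded 16 h beforehand. ATP content read by ATPlite luminescence.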

CASKI = assay: as above; details: Gynecologic cancer cell panel viability, ATPlite luminescence, 48 h; series mostly up to 57.5 µM
In short: as §1

Es-2 = assay: as above; details: Gynecologic cancer cell panel viability, ATPlite luminescence, 48 h; series mostly up to 57.5 µM
In short: as §1

HeLa = assay: as above; details: Gynecologic cancer cell panel viability, ATPlite luminescence, 48 h; series mostly up to 57.5 µM
In short: as §1

JEG-3 = assay: as above; details: Gynecologic cancer cell panel viability, ATPlite luminescence, 48 h; series mostly up to 57.5 µM
In short: as §1

PA-1 = assay: as above; details: Gynecologic cancer cell panel viability, ATPlite luminescence, 48 h; series mostly up to 57.5 µM
In short: as §1

SKOV3 = assay: as above; details: Gynecologic cancer cell panel viability, ATPlite luminescence, 48 h; series mostly up to 57.5 µM
In short: as §1

Tov-21-G = assay: as above; details: Gynecologic cancer cell panel viability, ATPlite luminescence, 48 h; series mostly up to 57.5 µM
In short: as §1

Tov112D = assay: as above; details: Gynecologic cancer cell panel viability, ATPlite luminescence, 48 h; series mostly up to 57.5 µM
In short: as §1

astro = assay: Drug repurposing screens with cells derived from glioblastoma tumor samples (AID 1345199); details: viability, ATP luminescence, 48 h; series mostly up to 45.9 µM; note: nearly all actives have a fitted effect of over 40% in size; note: potency is the fitted concentration of half-maximal effect
In short: (§2)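 Primary testing used CD133+ neurospheres from four GBM patients, seven concentrations, 48 h exposure and ATP-based viability; confirmation added three slower-growing patient lines.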

Hek293T = assay: Primary qHTS to identify gynecologic anti-cancer compounds using libraries of approved drugs and bioactive compounds (AID 1345084); details: Gynecologic cancer cell panel viability, ATPlite luminescence, 48 h, control line for the selectivity index; series mostly up to 57.5 µM; note: nearly all actives have a fitted effect of over 55% in size; note: potency is the fitted concentration of half-maximal effect
In short: as §1

OV90 = assay: as above; details: Gynecologic cancer cell panel viability, ATPlite luminescence, 48 h; series mostly up to 57.5 µM
In short: as §1

[1] = Drug repurposing screens with cells derived from glioblastoma tumor samples (AID 1345199); details: GBM patient neurospheres viability, ATP luminescence, 48 h; note: nearly all actives have a fitted effect of over 40% in size; note: potency is the fitted concentration of half-maximal effect
In short: as §2

[2] = target: Nuclear receptor subfamily 1 group I member 2 (Rattus norvegicus) (UniProt Q9R1A7); assay: qHTS assay for small molecule activators of the rat pregnane X receptor (rPXR) signaling pathway (AID 651751; call rule not given here); details: rPXR reporter cells, luciferase (One-Glo), 24 h
Sequence of Nuclear receptor subfamily 1 group I member 2 (Rattus norvegicus) (Q9R1A7 whole entry, looked up): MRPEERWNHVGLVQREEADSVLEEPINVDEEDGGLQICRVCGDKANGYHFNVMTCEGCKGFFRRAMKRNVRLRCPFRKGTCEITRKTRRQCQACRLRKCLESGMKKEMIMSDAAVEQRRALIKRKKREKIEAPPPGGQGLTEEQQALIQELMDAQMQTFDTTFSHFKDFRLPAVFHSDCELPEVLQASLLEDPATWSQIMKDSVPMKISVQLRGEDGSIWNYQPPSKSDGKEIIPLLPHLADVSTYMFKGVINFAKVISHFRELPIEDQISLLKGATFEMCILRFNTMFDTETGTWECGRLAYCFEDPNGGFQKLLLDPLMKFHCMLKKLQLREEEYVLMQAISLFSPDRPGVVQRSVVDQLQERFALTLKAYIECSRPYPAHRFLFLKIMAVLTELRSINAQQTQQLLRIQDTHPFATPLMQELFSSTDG

[3] = qHTS assay for small molecule activators of the human pregnane X receptor (PXR) signaling pathway (AID 720659; call rule not given here)
[4] = at 45.9 µM (top of the series), tumour line B
[5] = at 45.9 µM (top of the series), tumour line D
[6] = at 46.1 µM (top of the series), tumour line C
[7] = at 46 µM (top of the series), tumour line A
[8] = at 20 µM (top of the series), tumour line C
[9] = at 21.2 µM (top of the series), tumour line B
[10] = at 21.2 µM (top of the series), tumour line D
[11] = at 21.3 µM (top of the series), tumour line A

Compound: c1ccc(OCc2ccc(CCCN3CCOCC3)cc2)cc1
- Potency (CAOV3): inactive
- Potency (CASKI): inactive
- Potency (Es-2): inactive
- Potency (HeLa): inactive
- Potency (JEG-3): inactive
- Potency (PA-1): inactive
- Potency (SKOV3): inactive
- Potency (Tov-21-G): inactive
- Potency (Tov112D): inactive
- Potency (astro): inactive

Compound: COc1cc(-c2ccc(=O)[nH]n2)ccc1OC(F)F
- Potency (CAOV3): inactive
- Potency (CASKI): inactive
- Potency (Es-2): inactive
- Potency (Hek293T): inactive
- Potency (JEG-3): inactive
- Potency (OV90): inactive
- Potency (SKOV3): inactive
- Potency (Tov-21-G): inactive
- Potency (Tov112D): inactive
- activity, negative = cell killing [1, 4]: -9.45%
- activity, negative = cell killing [1, 5]: -28.9%
- activity, negative = cell killing [1, 6]: -14.1%

Compound: CN(C/C=C/c1ccccc1)Cc1cccc2ccccc12
- Potency (CAOV3): inactive
- Potency (CASKI): inactive
- Potency (Es-2): inactive
- Potency (HeLa): inactive
- Potency (JEG-3): inactive
- Potency (OV90): inactive
- Potency (PA-1): inactive
- Potency (Tov-21-G): inactive
- Potency (Tov112D): inactive
- activity, negative = cell killing [1, 4]: -26.7%
- activity, negative = cell killing [1, 5]: -18.5%
- activity, negative = cell killing [1, 6]: -27.1%

Compound: CCC(C(=O)OCCN(CC)CC)c1ccccc1 (configuration not stated)
- Potency (CAOV3): inactive
- Potency (CASKI): inactive
- Potency (Es-2): inactive
- Potency (HeLa): inactive
- Potency (Hek293T): inactive
- Potency (OV90): inactive
- Potency (PA-1): inactive
- Potency (SKOV3): inactive
- Potency (Tov-21-G): inactive
- Potency (Tov112D): inactive
- activity, negative = cell killing [1, 4]: -10.7%
- activity, negative = cell killing [1, 5]: 13.4%
- activity, negative = cell killing [1, 7]: -28.5%
- activity, negative = cell killing [1, 6]: 0.404%
- Potency (astro): inactive

Compound: CC(C)(C(=O)c1cccnc1)c1cccnc1
- Potency (CAOV3): inactive
- Potency (CASKI): inactive
- Potency (Es-2): inactive
- Potency (HeLa): inactive
- Potency (Hek293T): inactive
- Potency (OV90): inactive
- Potency (PA-1): inactive
- Potency (SKOV3): inactive
- Potency (Tov-21-G): inactive
- Potency (Tov112D): inactive
- activity, negative = cell killing [1, 8]: -7.19%
- activity, negative = cell killing [1, 9]: -14.8%
- activity, negative = cell killing [1, 10]: -8.11%
- activity, negative = cell killing [1, 11]: -19.8%

Compound: C/C=C(/C(=C/C)c1ccc(O)cc1)c1ccc(O)cc1
- Potency (CAOV3): inactive
- Potency (CASKI): inactive
- Potency (Es-2): inactive
- Potency (HeLa): inactive
- Potency (Hek293T): inactive
- Potency (JEG-3): inactive
- Potency (PA-1): inactive
- Potency (Tov-21-G): inactive
- Potency (Tov112D): inactive
- activity, negative = cell killing [1, 8]: -5.62%
- activity, negative = cell killing [1, 9]: -8.12%
- activity, negative = cell killing [1, 10]: -22.4%

Compound: CCN(CC)C(=O)/C(C#N)=C/c1cc(O)c(O)c([N+](=O)[O-])c1
- Potency (CAOV3): inactive
- Potency (CASKI): inactive
- Potency (Es-2): inactive
- Potency (HeLa): inactive
- Potency (Hek293T): inactive
- Potency (JEG-3): inactive
- Potency (SKOV3): inactive
- Potency (Tov-21-G): inactive
- activity, negative = cell killing [1, 4]: -9.02%
- activity, negative = cell killing [1, 5]: 4.73%
- activity, negative = cell killing [1, 7]: -20%
- activity, negative = cell killing [1, 6]: 7.42%

Compound: CCN(CCCCOC(=O)c1ccc(OC)c(OC)c1)C(C)Cc1ccc(OC)cc1 (configuration not stated)
- Potency (CAOV3): inactive
- Potency (CASKI): inactive
- Potency (Es-2): inactive
- Potency (HeLa): inactive
- Potency (Hek293T): inactive
- Potency (JEG-3): inactive
- Potency (PA-1): inactive
- Potency (SKOV3): inactive
- Potency (Tov-21-G): inactive
- Potency (Tov112D): inactive
- activity, negative = cell killing [1, 8]: -2.24%
- activity, negative = cell killing [1, 9]: -9.34%
- Potency ([1]; tumour line A): 5.62 µM (active)
- Potency (astro): inactive

Compound: COc1ccc(OC)c(C(O)CNC(=O)CN)c1 (configuration not stated)
- Potency (CAOV3): inactive
- Potency (CASKI): inactive
- Potency (Es-2): inactive
- Potency (HeLa): inactive
- Potency (JEG-3): inactive
- Potency (OV90): inactive
- Potency (PA-1): inactive
- Potency (SKOV3): inactive
- Potency (Tov-21-G): inactive
- Potency (Tov112D): inactive
- activity, negative = cell killing [1, 8]: -8.51%
- activity, negative = cell killing [1, 9]: -10.1%
- activity, negative = cell killing [1, 10]: -7.78%
- activity, negative = cell killing [1, 11]: -30.8%
- Potency (astro): inactive

Compound: C[C@]12CCC(=O)C=C1[C@@H]1C[C@@H]1[C@H]1[C@@H]3[C@@H]4C[C@@H]4[C@@]4(CCC(=O)O4)[C@@]3(C)CC[C@@H]12
- Potency (CAOV3): inactive
- Potency (CASKI): inactive
- Potency (Es-2): inactive
- Potency (HeLa): 3.55 µM (active)
- Potency (Hek293T): inactive
- Potency (JEG-3): inactive
- Potency (SKOV3): inactive
- Potency (Tov-21-G): inactive
- Potency (Tov112D): inactive
- activity, negative = cell killing [1, 4]: -20.2%
- activity, negative = cell killing [1, 5]: -9.23%
- activity, negative = cell killing [1, 6]: -0.55%
- Potency (astro): inactive

Compound: C=C(CC)C(=O)c1ccc(OCC(=O)O)c(Cl)c1Cl
- Potency (CAOV3): inactive
- Potency (CASKI): inactive
- Potency (Es-2): inactive
- Potency (HeLa): inactive
- Potency (JEG-3): inactive
- Potency (OV90): inactive
- Potency (PA-1): inactive
- Potency (SKOV3): inactive
- activity, negative = cell killing [1, 6]: 1.71%
- max response [2]: -15%
- outcome [3]: inactive

Compound: CN(C)C(=S)SC(=S)N(C)C
- Potency (CASKI): inactive
- Potency (Es-2): inactive
- Potency (HeLa): inactive
- Potency (JEG-3): inactive
- Potency (OV90): 7.94 µM (active)
- Potency (SKOV3): 11.2 µM (active)
- Potency (Tov-21-G): 8.91 µM (active)
- Potency (Tov112D): 28.2 µM (active)
- activity, negative = cell killing [1, 4]: -2.75%
- activity, negative = cell killing [1, 5]: -2.32%
- activity, negative = cell killing [1, 7]: -14.5%
- activity, negative = cell killing [1, 6]: -7.02%
- Potency (astro): inactive
- max response [2]: -1.67%

Compound: O=C(CCCN1CCC(O)(c2ccc(Br)cc2)CC1)c1ccc(F)cc1
- Potency (CASKI): inactive
- Potency (Es-2): inactive
- Potency (HeLa): inactive
- Potency (Hek293T): inactive
- Potency (JEG-3): inactive
- Potency (SKOV3): inactive
- Potency (Tov-21-G): inactive
- Potency (Tov112D): inactive
- activity, negative = cell killing [1, 8]: 5.41%
- Potency ([1]; tumour line A): 3.55 µM (active)
- Potency ([1]; tumour line D): 8.91 µM (active)

Compound: Nc1ccn([C@@H]2O[C@H](CO)[C@@H](O)C2(F)F)c(=O)n1
- Potency (CAOV3): 631 nM (active) and 1.12 µM (active)
- Potency (CASKI): inactive
- Potency (HeLa): inactive
- Potency (Hek293T): inactive
- Potency (JEG-3): inactive
- Potency (Tov-21-G): inactive
- Potency (Tov112D): 0.178 µM (active)

Compound: CN(C)/N=N/c1nc[nH]c1C(N)=O
- Potency (CAOV3): inactive
- Potency (JEG-3): inactive
- activity, negative = cell killing [1, 4]: -24.8%
- activity, negative = cell killing [1, 5]: -1.38%
- activity, negative = cell killing [1, 7]: -11.7%
- activity, negative = cell killing [1, 6]: -12%
- Potency (astro): inactive
- max response [2]: -2.27%
- outcome [3]: inactive

Compound: CCCCCCC[N+](CC)(CC)CCCCc1ccc(Cl)cc1
- Potency (CAOV3): 11.2 µM (active)
- Potency (CASKI): 10 µM (active)
- Potency (OV90): 10 µM (active)
- Potency (PA-1): 4.47 µM (active)
- Potency (Tov-21-G): 20 µM (active)
- Potency (astro): 8.91 µM (active)
